# Screens deposited in PubChem by several laboratories.
# The list is not random: actives were taken first. Their share in the collection is about 4.7%.
# SARS 3CLpro inh: SARS-CoV 3CLpro protease inhibition. AID 1706. P0C6X7. 290,000 compounds, 0.14% hits. recombinant SARS-CoV 3CLpro, quenched FRET peptide cleavage. inhibition, % at 6 µM; in the data active means inhibition above about 12%
# Mtb FBA inh: Mtb fructose-bisphosphate aldolase inhibition; purified M. tuberculosis FBA, fluorescence read-out; inhibition, % at 1 µM; 360,000 compounds, 2.3% hits;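 further: 0% = vehicle and 100% = reference inhibitor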
# Target sequence (P9WQA3 whole entry, looked up): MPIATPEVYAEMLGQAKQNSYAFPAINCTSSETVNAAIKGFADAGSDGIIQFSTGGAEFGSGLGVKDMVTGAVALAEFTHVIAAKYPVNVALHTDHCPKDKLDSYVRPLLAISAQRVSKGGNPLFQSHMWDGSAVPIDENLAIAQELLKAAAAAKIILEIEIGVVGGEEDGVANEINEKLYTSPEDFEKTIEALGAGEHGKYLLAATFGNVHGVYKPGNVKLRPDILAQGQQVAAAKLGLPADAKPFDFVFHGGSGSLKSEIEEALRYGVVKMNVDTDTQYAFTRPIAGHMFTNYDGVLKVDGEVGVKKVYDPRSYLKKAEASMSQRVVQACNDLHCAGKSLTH
# CCHFV vOTU inh: CCHFV vOTU protease inhibition. Pep-AMC fluorescence. inhibition, % at 11.5 µM. 370,000 compounds, 0.55% hits. AID 651958; in the data active means inhibition above about 30%; further: 0% = vehicle wells with enzyme and 100% = no enzyme wells
# GDH-TPI counter-1: counter-screen for M. tuberculosis FBA inhibitors: GDH-TPI coupled enzymes; 360,000 compounds, 1.2% hits; inhibition, % at 4.8 µM; GDH-TPI coupled enzyme counterscreen, NADH absorbance; in the data active means inhibition above about 30%;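 further: 0% = DMSO wells and 100% = wells lacking the enzyme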
# DUSP3 inh: DUSP3 (human) phosphatase inhibition; 290,000 compounds, 0.52% hits; P51452; inhibition, % at 13.3 µM; recombinant VHR phosphatase, pNPP absorbance; in the data active means inhibition above about 50%
# Target sequence (P51452 whole entry, looked up): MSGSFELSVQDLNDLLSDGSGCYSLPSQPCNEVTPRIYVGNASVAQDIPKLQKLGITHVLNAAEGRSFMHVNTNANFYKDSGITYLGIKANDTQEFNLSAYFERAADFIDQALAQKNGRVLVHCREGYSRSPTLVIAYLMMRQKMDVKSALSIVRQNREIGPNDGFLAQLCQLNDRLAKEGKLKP
# RecA intein inh: blocks M. tuberculosis RecA intein splicing; cell-free RecA intein splicing, fluorescence; 290,000 compounds, 0.75% hits; inhibition, % (no concentration beside the values); in the data active means inhibition above about 30%;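 further: 0% = vehicle wells and 100% = reference inhibitor control wells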
# Mtb FBA inh conf: confirmation of M. tuberculosis fructose-bisphosphate aldolase inhibitors | shares compounds with Mtb FBA inh | purified M. tuberculosis FBA, fluorescence read-out | inhibition, % at 1 µM | 5,600 compounds, 78% hits | AID 651616;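 further: 0% = vehicle wells and 100% = reference inhibitor wells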
# GDH-TPI counter-2: inhibits GDH-TPI coupling enzymes, flagging Mtb FBA hits. shares compounds with Mtb FBA inh. GDH-TPI coupled enzyme counterscreen, fluorescence. inhibition, % at 1 µM. 5,600 compounds, 81% hits. AID 652141; in the data active means inhibition above about 10%
# GDH-TPI DR: GDH-TPI dose response counter-screen for Mtb FBA. shares compounds with Mtb FBA inh. GDH-TPI coupled enzyme assay, fluorescence, artifact counterscreen. IC50, µM. 170 compounds, 79% hits; call rule not given here
# * hit, by the source's call; i = inactive; nt = no result shown; + = active, no number. Unless noted, no stated cut-off is given here; in the data, active means inhibition above about 27%; inactive means the rest.
SMILES,SARS 3CLpro inh,Mtb FBA inh,CCHFV vOTU inh,GDH-TPI counter-1,DUSP3 inh,RecA intein inh,Mtb FBA inh conf,GDH-TPI counter-2,others
CC(=O)N1CCc2cc(S(=O)(=O)NCCC(=O)N3CCN(c4ccccn4)CC3)ccc21,2,54*,-3,8,7,-1,67*,49*,
COC(=O)C(C(C)=O)C1=C/C(=N\S(=O)(=O)c2ccc(C)cc2)c2ccccc2C1=O (stereo unspecified),-1,3,nt,2,6,18,nt,nt,
O=c1cc(Nc2ccc3c(c2)OCCO3)[nH]c(=O)n1-c1ccc(Cl)cc1,-2,33*,2,6,16,-1,78*,69*,
CN(C)c1ccc(-c2ccnc3c2CC(C)(C(=O)NCc2cccs2)O3)cc1 (stereo unspecified),nt,40*,-21,19,nt,nt,32*,9,GDH-TPI DR=1*
CCN(CC)CCCNC(=O)c1cn(C)c(=O)c2c1c1ccccc1n2C,4,30*,6,5,nt,-4,83*,71*,
COCCNC(=O)C(C#N)c1nc2ccccc2nc1N1CCCCCC1 (stereo unspecified),-2,37*,-28,19,-2,-34,-4,-4,
CN1CCN(CCCNC(=O)c2cc3c(-c4ccc(Cl)cc4)nn(C)c3s2)CC1,-4,28*,-1,13,2,0,62*,57*,
COc1ccc(-c2ccc3c(c2)S(=O)(=O)c2cccc(C(=O)NCCOc4ccccc4)c2C3=O)cc1OC,nt,52*,nt,11,nt,nt,39*,29*,
CCn1c(/C=C/c2ccccc2)nc2ccccc21,-3,58*,-59,65*,20,4,+,+,
N#CCc1nc(-c2cc3ccccc3oc2=O)cs1,5,77*,-24,12,5,1,197*,155*,
COc1ccc(Br)cc1C=NNS(=O)(=O)c1ccc(C)cc1,nt,-1,10,8,nt,nt,nt,nt,
CCCCNc1ncnc2sc3c(c12)CCN(CCC)C3,0,34*,-12,9,13,-2,99*,89*,
CN(c1ccc(Cl)cc1)c1cc2c(c3c1ccn3C)C1CCC2O1 (stereo unspecified),nt,1,-1,nt,nt,nt,nt,nt,
CCOC(=O)c1c(N)c2cc([N+](=O)[O-])ccc2n1C,4,2,7,5,17,-1,nt,nt,
Cc1ccc(CNC(=O)c2ccccc2N(C)S(C)(=O)=O)cc1,-1,3,5,9,20,2,nt,nt,
Cc1cc2oc(=O)c(CC(=O)O)c(C)c2c2occ(C(C)(C)C)c12,4,15,11,18,nt,-3,nt,nt,
CCN1CCN(S(=O)(=O)c2ccc(Cl)c(C(=O)NC3CCCC3)c2)CC1,nt,47*,-1,7,nt,-2,+,+,
Cn1nc(C(=O)OCC(=O)NCc2ccc(Cl)cc2Cl)c2ccccc2c1=O,nt,3,10,12,nt,nt,nt,nt,
COc1ccc(-c2cc(C(=O)OCC(=O)N(C)C)c3ccccc3n2)cc1,1,4,4,8,-18,-2,nt,nt,
O=C(O)CNc1ccccc1C(=O)O,1,58*,-39,7,25,1,-5,-4,
CCC(NC(=O)c1ccccc1O)c1ccccc1 (stereo unspecified),2,43*,-15,-1,22,4,168*,120*,
COc1cc(-c2ccc3cc(OC)c(OC)c(OC)c3c2)cc(OC)c1OC,nt,45*,5,1,nt,nt,8,6,
COc1ccc(NC(=O)C2(C)Cc3c(-c4ccc(N(C)C)cc4)ccnc3O2)cn1 (stereo unspecified),nt,40*,-10,27,nt,nt,129*,103*,
C=CCN1[C@@H](CC(C)C)COc2cccc(F)c2S1(=O)=O,nt,nt,8,nt,nt,nt,nt,nt,
O=c1oc2cc(OCCO)ccc2c2c1CCCC2,3,60*,-34,5,8,0,74*,57*,
SMILES,SARS 3CLpro inh,Mtb FBA inh,CCHFV vOTU inh,GDH-TPI counter-1,DUSP3 inh,RecA intein inh,Mtb FBA inh conf,GDH-TPI counter-2,others
CCOC(=O)c1cccc(C2=CC(=O)CC(C)(C)C2)c1,nt,2,-2,0,nt,nt,nt,nt,
CCCc1cc(=O)oc2cc(C)cc(OC(C)C(=O)NCC(O)c3ccccc3)c12 (stereo unspecified),2,76*,-2,2,-6,0,3,0,
O=C(Nc1ccncc1)c1cc(S(=O)(=O)N2CCOCC2)ccc1Cl,nt,97*,-7,1,nt,0,+,+,
COCCN(C(=O)COC(=O)c1ccccc1NCc1ccco1)c1c(N)n(Cc2ccccc2)c(=O)[nH]c1=O,nt,81*,-75,11,nt,0,151*,118*,
CC(OC(=O)c1ccccc1NCCO)C(=O)NC1CCCCC1C (stereo unspecified),nt,96*,-94,4,nt,-6,1,-4,
Cc1ccc(S(=O)(=O)c2c(N)n(Cc3ccco3)c3nc4ccccc4nc23)cc1,5,82*,-98,31*,31,-22,39*,30*,
CC(=O)C1(O)C(C)CC2C3CC(F)C4(O)CC(O)CCC4(C)C3CCC21C (stereo unspecified),nt,4,-24,9,nt,nt,nt,nt,
O=C(NCc1ccncc1)C1Cc2c(-c3ccc4c(c3)OCO4)ccnc2O1 (stereo unspecified),nt,45*,3,-4,nt,nt,59*,44*,
CN(C(=O)COC(=O)/C=C/c1ccc(F)cc1)c1c(N)n(Cc2ccccc2)c(=O)[nH]c1=O,nt,0,16,2,nt,-2,nt,nt,
C[C@@H](NC(=O)C[C@H]1CC[C@H]2[C@@H](COc3ccc(NC(=O)Nc4ccccc4)cc3C(=O)N2C)O1)c1ccccc1,nt,nt,-1,nt,nt,nt,nt,nt,
CN1CN(C)c2cccc3cccc1c23,-3,98*,-85,16,8,-7,48*,40*,
CCC(=O)Nc1cc2nn(-c3ccc(OC)cc3)nc2cc1C,-4,66*,-56,3,29,5,39*,28*,
COc1cccc(C(=O)NCc2ccco2)c1OC,-3,3,2,4,14,nt,nt,nt,
O=C(c1ccc2c(c1)OCCO2)C1CCN(C(=O)Nc2ccccc2F)CC1,-6,29*,9,2,7,0,71*,62*,
CC1C(c2ccccc2)=Nn2c(=O)n(-c3ccccc3)c(=O)n21 (stereo unspecified),nt,103*,-20,1,nt,nt,+,+,
Cc1ccc(NC(=O)c2ccc3c(c2)N(CC(=O)NC(C)C)C(=O)C(C)(C)O3)cc1,-5,-1,-12,12,1,nt,nt,nt,
Cn1cc(C(=O)C(=O)N2CCc3ccccc32)c2ccccc21,-2,-4,-5,7,-11,0,nt,nt,
COc1ccc2c(c1)C(=O)CC(O)(C(F)F)O2 (stereo unspecified),-1,31*,-46,4,1,-1,72*,53*,
CCCCCCn1c(-c2ccc(Cl)cc2Cl)csc1=Nc1ccccc1,nt,nt,11,nt,nt,nt,nt,nt,
